The panel holds about 83,000 compounds, 20% with a hit somewhere; the sample as a whole holds those more often.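 Activity criterion: percent growth below 10, measured after cells in 96-well plates were exposed to a single compound concentration for 48 hours.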 Unmarked numbers belong to inactive results. Activity calls are given as the source filed them.
Tested on: HL-60(TB) leukemia
Assay: NCI-60 one-dose screen, 48 h (100 = growth as untreated, 0 = no growth, -100 = all killed)
Details: 10 µM unless noted

| Compound | growth |
| --- | --- |
| Nc1nc(=O)n([C@H]2CC=C(CO)O2)cc1F | 88% |
| O=C(Nc1ccc(N=Nc2ccccc2)cc1)c1cccc2ccccc12 | 11.8% |
| O=C(COc1cccc(/C=C2\COc3ccccc3C2=O)c1)Nc1nccs1 | -58.4% (active) |
| CCOC(=O)C/C(C)=N\NC(=O)c1ccncc1 | 99.4% |
| O=[n+]1ccn([O-])c2ccccc21 | 118% |
| C#Cc1cccc(Nc2nc(Cl)nc3cc(NC(=O)CCl)ccc23)c1 | -45.8% (active) |
| CSc1ccc(Cl)c(C(=O)Nc2sccc2C(N)=O)c1 | 91.3% |
| CCOC(=O)c1sc(-c2ccc(OS(=O)(=O)C[C@]34CCC(CC3=O)C4(C)C)c(C=O)c2)nc1C | -5% (active) |
| N#Cc1c(NC(=O)c2ccco2)[n+]([O-])c2cc(F)c(F)cc2[n+]1[O-] | 38% |
| O=[N+]([O-])c1ccc(O)c2ncccc12 | -4.85% (active) |
| Cc1nn(-c2ccc([N+](=O)[O-])cc2)c2ncnc(N/N=C/c3ccccc3O)c12 | -0.479% (active) |
| CN(CCCCCCCCNc1ccnc2ccccc12)Cc1ccc(-c2ccc(-c3ccc(C#N)cc3)s2)cc1 | -58.4% (active) |
| O=C(NCCCCCCCNC(=O)OCc1ccc2c(Cl)cc(Cl)c(O)c2n1)OCc1ccc2c(Cl)cc(Cl)c(O)c2n1 | -45.9% (active) |
| COC(=O)c1nc(-c2ccccc2)oc1S(=O)(=O)NCC(c1ccc(Cl)cc1)N1CCOCC1 (stereo not given) | 4.12% (active) |
| CC(C)N=C(N)/N=C(\N)Nc1ccc2ccc3ccccc3c2c1 | -47.8% (active) |
| Cc1nc2ccc(Cl)cn2c1-c1nnc(SCc2ccc([N+](=O)[O-])cc2)o1 | 109% |
| COc1cccc(/C=N/NC(=O)c2ccccc2Nc2ccnc(C(F)(F)F)c2)c1O | 34.8% |
| CN(C)c1ccc(C2(Cl)c3ccccc3N(C)c3ccccc32)cc1 | 17.5% |
| Cc1cc(/C=C/c2ccc3cc(N(C)C)ccc3[n+]2C)c(C)n1-c1ccccc1 | -26.1% (active) |
| CCOC(=O)C1=C(COCCN)NC(C)=C(C(=O)OC)C1c1ccccc1Cl (stereo not given) | 95.5% |

| Compound | growth |
| --- | --- |
| CN(C)CCN1C(=O)c2cccc3cc(N)cc(c23)C1=O | 1.68% (active) |
| COc1cccc(NC(=O)c2c(-c3ccccc3)c(-c3ccccc3)n[nH]c2=O)c1 | 95.5% |
| COC(=O)N[C@H]1CCc2c(Cl)c(OC)c(OC)c(OC)c2-c2ccc(SC)c(=O)cc21 | -42.4% (active) |
| CCC(C)C(N)C(=O)NNc1n[nH]c(=S)n1N (stereo not given) | 100% |
| COc1ccc(C2C(c3nn[nH]n3)=C(N)Oc3c2ccc2ccccc32)cc1 (stereo not given) | 31.9% |
| Cn1cc(-c2csc(-c3cn(C(=O)OC(C)(C)C)c4ccccc34)n2)c2cccnc21 | 65.8% |
| COc1ccc(-c2nc(SCC(=O)Nc3nc4ccc(C)cc4s3)[nH]c(=O)c2C#N)cc1OC | 105% |
| CC(C)(C)[Si](C)(C)OC1[C@@H](O[Si](C)(C)C(C)(C)C)[C@@H](CNC(=O)NC(=O)CCl)O[C@H]1n1cnc2c(NC(=O)Nc3ccccc3)ncnc21 (stereo not given in full) | -73.1% (active) |
| Cc1cccc(N2CCN(CC(O)COc3ccc(Cl)cc3)CC2)c1 (stereo not given) | 123% |
| Fc1ccc(NCc2cn(-c3ccccc3)nc2-c2ccc(OCc3ccccc3)cc2)cc1Cl | 79.5% |
| Cc1ccsc1C(NC(=O)c1ccccc1)c1cc(Cl)c2cccnc2c1O (stereo not given) | 12.4% |
| COc1ccc(-c2cc(-c3ccc(Nc4nc(Nc5ccccc5)nc(Nc5ccc(Cl)cc5)n4)cc3)nc(N)c2C#N)cc1 | 33.1% |
| O=C(Nc1nc(C(=O)N2CCN(C(c3ccccc3)c3ccccc3)CC2)cs1)c1ccc(NC2CCCCC2)c([N+](=O)[O-])c1 | 98.5% |
| CN(C)c1ccc(/C=C(\C#N)c2nc3ccccc3s2)cc1 | 93.3% |
| O=C(O)c1cc2ccccc2cc1Nc1ccccc1 | 93.3% |
| O=C(CSc1nc(-c2ccccc2)cn1-c1ccc(Cl)cc1)c1ccc([N+](=O)[O-])cc1 | 95.8% |
| CCNc1nc(-c2ccc(F)cc2)c(C#N)c(=O)n1C | 85.8% |
| Clc1ccc(C2CC(c3cccc(Nc4ccncc4)c3)=NN2c2ccc(Cl)cc2)cc1 (stereo not given) | -45.3% (active) |
| Cn1cc(Nc2nccc(-c3ccc(N4CCCC4)c(C#N)c3)n2)cn1 | -17.8% (active) |
| C#CCNc1nc(NCCNC(=O)CCl)nc(N(C)CCCCc2ccccc2)n1 | 107% |
